CYP2C9 inh: blocks human cytochrome P450 2C9 | 20% of 96,000 active | AID 777 | CYP2C9 Supersomes, luciferin-H conversion, luminescence | P11712 | inhibition, % at 5 µM;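 active = blocking of liver enzyme CYP2C9 beyond about 50% at 5 µM, limit read from the data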
Measles CPE: protection of cells from measles virus. protection (pct of control), % at 4 µM. Measles virus-infected cells, CPE protection, absorbance. 1.5% of 140,000 active; in the data active = protection mostly above about 24%, no sharp cut-off; inactive = mostly below about 26%
CYP2C19 inhib: inhibitors of human CYP2C19; CYP2C19 Supersomes, luciferin-H EGE luminescence, 30 min; AID 778; inhibition, % at 5 µM; 21% of 96,000 active;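 active = CYP2C19 inhibition above a set limit at 5 µM in the primary screen, cut at about 50% in these data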;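 also: plate controls were negative control wells for no effect and 2.5 mM tranylcypromine positive control for full effect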
Target sequence (P33261 whole entry, looked up): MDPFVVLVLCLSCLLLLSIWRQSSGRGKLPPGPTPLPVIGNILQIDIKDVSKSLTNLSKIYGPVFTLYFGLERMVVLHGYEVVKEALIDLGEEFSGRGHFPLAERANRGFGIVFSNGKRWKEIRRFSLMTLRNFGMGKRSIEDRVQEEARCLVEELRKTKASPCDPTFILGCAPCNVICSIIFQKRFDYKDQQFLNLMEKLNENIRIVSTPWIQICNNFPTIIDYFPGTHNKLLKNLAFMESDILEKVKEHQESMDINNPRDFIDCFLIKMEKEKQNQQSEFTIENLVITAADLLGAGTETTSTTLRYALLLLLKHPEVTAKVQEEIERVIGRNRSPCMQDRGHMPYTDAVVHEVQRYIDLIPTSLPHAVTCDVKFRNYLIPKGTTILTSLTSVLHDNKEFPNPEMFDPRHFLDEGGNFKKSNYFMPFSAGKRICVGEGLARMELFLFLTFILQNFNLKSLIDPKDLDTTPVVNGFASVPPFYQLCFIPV
CYP2C9 activ: increases human cytochrome P450 2C9 activity. AID 1024. 1.4% of 96,000 active. activation factor at 5 µM. recombinant CYP2C9, luciferin-H conversion, luminescence; hits give high values; factor 1 = untreated enzyme, 0 = blocked;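 active = activation factor of 2 or more for CYP2C9 at a 5 µM dose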;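 also: 0 = sulfaphenazole-blocked wells and 1 = vehicle-only wells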
CYP2C19 activ: increases human CYP2C19 enzyme activity | P33261 | recombinant CYP2C19, luciferin-H EGE luminescence; hits give high values; 0 = fully inhibited enzyme, 1 = untreated enzyme | activation factor at 5 µM | 96,000 tested, under 10 active;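 active = activation factor of at least 2 at 5 µM in the primary screen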;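 also: 0 = wells with 2.5 mM tranylcypromine and 1 = vehicle-only wells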
The depositor's hits bear a star; . = no result given. A selection: hits, their analogues and other compounds. The true share with any hit is near 22%.

SMILES	CYP2C9 inh	Measles CPE	CYP2C19 inhib	CYP2C9 activ	CYP2C19 activ
CCOC(=O)c1sc(Nc2cccc(C)c2C)nc1C	70*	4	11	0.3	0.9
COC(=O)c1ccccc1NC(=O)CN1CCC(NC(=O)c2ccccc2C)CC1	54*	6	82*	0.5	0.2
O=C(Nc1ccc(Br)cc1)N1CCCCCCC1	-4	32	93*	1	0.1
CCSC1=C(C#N)C(c2ccc(C)s2)CC(=O)N1 (stereo not drawn)	52*	.	69*	0.5	0.3
O=C(Nc1ccc(Cl)c(Cl)c1)OCc1cncs1	97*	6	99*	0	0
CCc1nnc(NC(=O)CSc2nnc(-c3c[nH]c4ccccc34)n2CCOC)s1	39	13	15	0.6	0.9
CCOc1ccc(CC2CC(=O)NC2=O)cc1 (stereo not drawn)	-4	14	11	1	0.9
CSc1ccc(/C=C/c2cc(=O)c3ccccc3[nH]2)cc1	.	6	.	.	.
O=C1NC2=C(C(=O)c3ccccc32)C(c2ccccc2)N1 (stereo not drawn)	24	5	19	0.8	0.8
CCc1cc(=O)oc2cc(C)c(CN3CCCC(C)C3)c(O)c12 (stereo not drawn)	38	5	44	0.6	0.6
O=C1/C(=C/c2ccncc2)SC(=S)N1C1CCS(=O)(=O)C1 (stereo not drawn)	42	7	75*	0.6	0.2
CCc1nnc(NS(=O)(=O)c2ccc(NS(=O)(=O)c3ccc(NC(C)=O)cc3)cc2)s1	77*	21	-5	0.2	1.1
Cc1ccc(OCC(=O)NNC(=O)CSc2ncc(C#N)c(N)n2)cc1	.	4	.	.	.
Nc1c(-c2ccccc2)cnn1C1CCS(=O)(=O)C1 (stereo not drawn)	-1	6	4	1	1
Cc1nn(C(C)(C)C)c(OC(=O)c2ccco2)c1Sc1ccccc1	61*	23	6	0.4	0.9
CCCCNS(=O)(=O)c1ccc2nc(SCC(=O)Nc3sccc3C#N)[nH]c2c1	97*	7	69*	0	0.3
Cc1nn(-c2ccccc2)c2sc(C(=O)N(CC(=O)NC3CCCC3)Cc3ccco3)cc12	70*	10	72*	0.3	0.3
Cc1ccc(S(=O)(=O)NC2=NCCCCC2)cc1	.	21	.	.	.
COc1ccc(S(=O)(=O)N(C)c2ccc(C(=O)NCC3CCCO3)cc2)cc1 (stereo not drawn)	53*	11	-6	0.5	1.1
O=C(c1cc2ccccc2oc1=O)N(Cc1cccs1)Cc1ccccc1Cl	.	18	.	.	.
CC1(C)Cc2ccccc2C(=NCCCCCC(=O)O)N1	.	19	.	.	.
O=C(CCC(=O)N(CC(=O)NC1CCCC1)Cc1ccc2c(c1)OCO2)Nc1ccccn1	89*	7	39	0.1	0.6
Cc1noc(C)c1CSc1ccc(Br)cc1	11	18	96*	0.9	0
O=C1C(=O)N(CCN2CCOCC2)C(c2ccccn2)/C1=C(/O)c1ccccc1 (stereo not drawn)	0	8	4	1	1
CC(=O)Nc1cc(NC(C)=O)c2nc(N)sc2c1	-6	5	-3	1.1	1
SMILES	CYP2C9 inh	Measles CPE	CYP2C19 inhib	CYP2C9 activ	CYP2C19 activ
COc1ccc(C(=O)N=c2c(C#N)cc3c(=O)n4cccc(C)c4nc3n2Cc2ccco2)cc1	24	2	26	0.8	0.7
c1ccc(-c2onc3cc4c(cc23)OCCO4)cc1	54*	1	50*	0.5	0.5
CN(C)C(=O)CSc1cccc2cccnc12	-22	6	-11	1.2	1.1
COc1cc(-c2nnn(CC#N)n2)ccc1OCc1ccccc1	76*	19	96*	0.2	0
CCOC(=O)N1CCC(c2cc(=O)n3[nH]c(C)c(-c4ccc(F)cc4)c3n2)CC1	68*	7	33	0.3	0.7
Cc1ccc(NC(=O)Cn2nc(C)c3ccccc3c2=O)cc1	-7	3	13	1.1	0.9
Cc1occc1C(=O)NCc1cccc(CNC(=O)c2ccoc2C)c1	10	23	10	0.9	0.9
COc1ccc(S(=O)(=O)n2ccc(C)n2)cc1C	-135	13	50*	2.4*	0.5
O=C(O)c1cc(N/N=C2/CC(c3ccccc3)Oc3ccccc32)ccc1Cl (stereo not drawn)	.	33	.	.	.
CCn1cc(S(=O)(=O)CC(=O)Nc2ccc(OC)cc2)c2ccccc21	48	17	56*	0.5	0.4
CCOc1ccc(C(=O)Nc2c3c(nn2-c2cccc(C)c2C)CS(=O)C3)cc1 (stereo not drawn)	1	6	20	1	0.8
Cc1cccc(S(=O)(=O)c2c(N)n(/N=C/c3ccccc3)c3nc4ccccc4nc23)c1	55*	60*	2	0.5	1

Screening results as filed in PubChem BioAssay.
